Entries with a potency or affinity are not part of this list. Activity calls are given as the source filed them. No rule for the calls is given here.
experiment: HepG2 cell cytotoxicity, cytotoxicity control, set 4 (AID 504910); conditions: series mostly up to 50 µM

Compound | outcome
CCC(Sc1nc2ccccc2c(=O)[nH]1)C(=O)Nc1cccc(OC)c1 (stereo unspecified) | inactive
CN[C@@H]1[C@H](O[C@H]2[C@H](O[C@H]3[C@H](O)[C@@H](O)[C@H](N=C(N)N)[C@@H](O)[C@@H]3N=C(N)N)O[C@@H](C)[C@]2(O)C=O)O[C@@H](CO)[C@H](O)[C@H]1O | inactive
CCC(Sc1nc2ccccc2c(=O)[nH]1)C(=O)NC1CCCCC1 (stereo unspecified) | inactive
O=C(CSc1nc2ccccc2c(=O)[nH]1)N1CCOCC1 | inactive
O=C(CSc1nc2ccccc2c(=O)[nH]1)NCc1ccc(Cl)cc1 | inactive
Cc1cc(=O)[nH]c(SCC(=O)NC2CCCCC2)n1 | inactive
O=c1[nH]c(=S)[nH]c2ccccc12 | inactive
O=C(CSc1nc2ccccc2c(=O)[nH]1)NC1CCCCC1 | inactive
Cc1ccc(NC(=O)CSc2nc3ccccc3c(=O)[nH]2)cc1Cl | inactive
Cc1nc(SCc2ccccc2Cl)[nH]c(=O)c1C | inactive
CC[C@@H](CO)NCCN[C@@H](CC)CO | inactive
COC(=O)C(C)Oc1ccc(Cc2ncc(C(F)(F)F)cc2Cl)cc1 (stereo unspecified) | inactive
CN(C)C(=O)CSc1nc2ccccc2c(=O)[nH]1 | inactive
CN1CCC(NC(=O)CSc2nc3ccccc3c(=O)[nH]2)CC1 | inactive
Cc1nc(SCC(N)=O)[nH]c(=O)c1C | inactive
COc1cccc(NC(=O)CSc2nc3c(c(=O)[nH]2)CCC3)c1 | inactive

Compound | outcome
COc1cccc(NC(=O)CSc2nc3ccccc3c(=O)[nH]2)c1 | inactive
O=C(CSc1nc2c(c(=O)[nH]1)CCC2)NC1CCCCC1 | inactive
CC(C)NC(=O)CSc1nc2ccccc2c(=O)[nH]1 | inactive
Cc1cccc(/C=C/C(=O)c2ccc([N+](=O)[O-])o2)c1 | inactive
Cn1c(SCC(=O)NC2CCCCC2)nc2ccccc2c1=O | inactive
CC[N+](C)(CC)CCCCOc1ccc2c(c1)C(=O)c1cc(OCCCC[N+](C)(CC)CC)ccc1-2 | inactive
O=C(CSc1nccc(=O)[nH]1)NC1CCCCC1 | inactive
COC(=O)c1ccc(CNc2c(N3CCCC3)c(=O)c2=O)cc1 | inactive
CN(C(=O)CSc1nc2ccccc2c(=O)[nH]1)C1CCCCC1 | inactive
CNC(=O)CSc1nc2ccccc2c(=O)[nH]1 | inactive
O=c1[nH]c(SCc2ccccc2Cl)nc2c1CCCC2 | inactive
O=C(CSc1ncccn1)NC1CCCCC1 | inactive
Cc1c[nH]c(=S)[nH]c1=O | inactive
CC(C)CCNC(=O)CSc1nc2ccccc2c(=O)[nH]1 | inactive
NC(=O)c1cnccn1 | inactive
